Laboratory results reported in PubChem BioAssay.
Active and inactive are the calls of the source. Unless noted, how the calls were made is not given here.

Experiments:
[1] = compounds binding Alexa647 anti-His antibody – biochemical, small-molecule microarray, 635 nm fluorescence, artefact control for SMM control protein annotation, primary screen (AID 1128); settings: higher = more signal;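 further: score merges feature fluorescence with signal-to-noise for each printed compound spot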
[2] = system: Human papillomavirus type 1a E7 protein (residues 1-88); assay: HPV1a E7 small-molecule binders, primary screen, biochemical, small-molecule microarray, residues 1-88, 635 nm (AID 1129); settings: small-molecule microarray binding, fluorescence 635 nm; higher = more signal
[3] = target: Focal adhesion kinase 1 (Homo sapiens) (UniProt Q05397); assay: PTK2 protein binding on printed compound slides – biochemical, small-molecule microarray, 635/667 nm fluorescence, BSA, DTT, primary screen (AID 1130); settings: 635 nm fluorescence, higher = more signal;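 further: composite of spot emission at 667 nm and signal to noise over triplicate slides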
Chain of Focal adhesion kinase 1 (Homo sapiens) (Q05397 whole entry, looked up): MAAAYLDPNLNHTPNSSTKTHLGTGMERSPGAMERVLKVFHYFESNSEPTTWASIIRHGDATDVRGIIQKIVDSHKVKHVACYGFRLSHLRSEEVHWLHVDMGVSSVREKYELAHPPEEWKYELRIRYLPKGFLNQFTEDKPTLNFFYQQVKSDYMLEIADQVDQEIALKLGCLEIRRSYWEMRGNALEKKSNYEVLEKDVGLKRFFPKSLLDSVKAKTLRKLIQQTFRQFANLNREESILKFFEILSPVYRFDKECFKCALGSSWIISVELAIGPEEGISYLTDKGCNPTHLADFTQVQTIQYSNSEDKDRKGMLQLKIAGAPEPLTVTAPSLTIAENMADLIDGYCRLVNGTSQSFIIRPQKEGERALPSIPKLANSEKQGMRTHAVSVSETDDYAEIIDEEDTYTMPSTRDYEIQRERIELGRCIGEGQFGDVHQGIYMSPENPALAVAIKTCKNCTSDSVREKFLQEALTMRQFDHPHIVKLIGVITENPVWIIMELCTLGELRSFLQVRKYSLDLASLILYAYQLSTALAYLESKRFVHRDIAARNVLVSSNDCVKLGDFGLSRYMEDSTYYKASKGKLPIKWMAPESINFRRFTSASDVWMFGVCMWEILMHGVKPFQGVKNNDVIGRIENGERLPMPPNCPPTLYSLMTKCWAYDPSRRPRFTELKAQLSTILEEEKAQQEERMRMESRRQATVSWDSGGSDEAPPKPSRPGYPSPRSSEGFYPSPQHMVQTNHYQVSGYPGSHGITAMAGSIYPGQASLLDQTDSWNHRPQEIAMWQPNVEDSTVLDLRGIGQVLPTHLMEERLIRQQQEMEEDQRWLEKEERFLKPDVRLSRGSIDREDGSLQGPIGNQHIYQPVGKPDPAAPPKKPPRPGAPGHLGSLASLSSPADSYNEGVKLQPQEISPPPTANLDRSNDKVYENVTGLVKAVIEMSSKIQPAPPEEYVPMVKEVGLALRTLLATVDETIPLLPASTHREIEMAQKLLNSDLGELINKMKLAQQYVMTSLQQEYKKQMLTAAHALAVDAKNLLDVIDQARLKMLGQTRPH

[4] = system: Fibrinogen (Alexa647-labelled); assay: Alexa647-fibrinogen binding to printed small molecules – biochemical, small-molecule microarray, 635/667 nm fluorescence, artefact control for SMM control-protein annotation, profiling panel (AID 1131); settings: fibrinogen-A647 binding fluorescence, higher = more signal;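 further: z-score merges 667 nm fluorescence with per-spot signal-to-noise over triplicate slides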
[5] = target: Follistatin (Homo sapiens) (UniProt P19883); assay: FST protein binding to printed compounds – biochemical, small-molecule microarray, 635/667 nm fluorescence, primary screen (AID 1132); settings: 635 nm fluorescence, higher = more signal
Chain of Follistatin (Homo sapiens) (P19883 whole entry, looked up): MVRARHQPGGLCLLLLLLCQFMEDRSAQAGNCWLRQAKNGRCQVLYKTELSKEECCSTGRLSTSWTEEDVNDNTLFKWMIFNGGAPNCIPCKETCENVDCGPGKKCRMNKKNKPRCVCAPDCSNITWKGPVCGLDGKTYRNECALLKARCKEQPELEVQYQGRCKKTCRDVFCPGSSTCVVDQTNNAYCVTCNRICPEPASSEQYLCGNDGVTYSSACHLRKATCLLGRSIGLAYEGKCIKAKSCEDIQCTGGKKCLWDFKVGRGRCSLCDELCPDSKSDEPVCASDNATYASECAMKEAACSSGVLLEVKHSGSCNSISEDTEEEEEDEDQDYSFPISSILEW

[6] = target: Fibroblast growth factor 2 (Homo sapiens) (UniProt P09038); assay: basic fibroblast growth factor binding to printed compounds – biochemical, small-molecule microarray, 635/667 nm fluorescence, primary screen (AID 1133); settings: FGF2, fluorescence 635/667, higher = more signal
Chain of Fibroblast growth factor 2 (Homo sapiens) (P09038 whole entry, looked up): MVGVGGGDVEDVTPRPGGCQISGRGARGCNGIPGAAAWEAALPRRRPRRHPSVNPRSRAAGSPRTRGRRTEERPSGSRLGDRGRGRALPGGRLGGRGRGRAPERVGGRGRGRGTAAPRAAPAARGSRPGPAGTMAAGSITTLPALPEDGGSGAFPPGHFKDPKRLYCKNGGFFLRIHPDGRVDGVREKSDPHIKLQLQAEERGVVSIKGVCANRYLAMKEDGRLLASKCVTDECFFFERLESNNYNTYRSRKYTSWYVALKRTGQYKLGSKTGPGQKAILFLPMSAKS

[7] = JC-1 mitochondrial potential readout, lung cancer cells – cell-based, A549, JC-1 fluorescence, basal, 24 h, 100 nL, profiling panel (AID 1138); settings: higher = more signal;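 further: A549 lung adenocarcinoma cells under basal conditions with no added stimulus; test concentration not given here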
[8] = system: Lefty1; assay: Lefty1 protein binding to printed compounds – biochemical, small-molecule microarray, 635/667 nm fluorescence, primary screen (AID 1139); settings: fluorescence 635/667, higher = more signal
[9] = system: wheat germ agglutinin (Triticum aestivum), Alexa647-labelled; assay: Alexa647-WGA lectin binding to printed small molecules – biochemical, small-molecule microarray, 635/667 nm fluorescence, artefact control for SMM control-protein annotation, profiling panel (AID 1140); settings: WGA-A647 binding, 635 nm fluorescence, higher = more signal;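 further: score merges 667 nm feature emission with signal to noise over triplicate slides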
[10] = target: Luciferin 4-monooxygenase (Photinus pyralis) (UniProt P08659); assay: inhibition of purified Photinus pyralis luciferase – biochemical, luminescence, purified enzyme, 2006 set, primary screen (AID 1141); settings: purified firefly luciferase, SteadyGlo luminescence, 30 min; higher = more signal, called active from +8 up or from −8 down;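 further: cell-free assay with purified firefly luciferase at 100 ng per well in PBS; test concentration not given here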
Chain of Luciferin 4-monooxygenase (Photinus pyralis) (P08659 whole entry, looked up): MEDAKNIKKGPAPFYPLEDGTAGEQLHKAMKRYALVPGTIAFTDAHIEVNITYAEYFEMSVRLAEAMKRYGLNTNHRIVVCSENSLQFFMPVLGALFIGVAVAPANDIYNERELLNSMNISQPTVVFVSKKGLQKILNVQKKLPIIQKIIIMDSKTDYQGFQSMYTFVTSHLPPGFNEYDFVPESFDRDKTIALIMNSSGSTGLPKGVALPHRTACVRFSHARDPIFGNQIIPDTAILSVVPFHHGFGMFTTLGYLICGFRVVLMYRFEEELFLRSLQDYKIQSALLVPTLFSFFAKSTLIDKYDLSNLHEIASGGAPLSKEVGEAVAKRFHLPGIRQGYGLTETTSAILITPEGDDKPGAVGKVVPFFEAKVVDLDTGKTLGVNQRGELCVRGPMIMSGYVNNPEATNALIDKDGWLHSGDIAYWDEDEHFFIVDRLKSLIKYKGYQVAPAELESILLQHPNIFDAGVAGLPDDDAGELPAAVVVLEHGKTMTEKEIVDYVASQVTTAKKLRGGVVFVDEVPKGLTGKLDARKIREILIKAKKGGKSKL

[11] = system: Wnt5a (protein binding on small-molecule microarray); assay: small molecules binding Wnt5a protein – biophysical, small-molecule microarray, 635/667 nm fluorescence, primary screen (AID 1142); settings: 635 nm fluorescence, higher = more signal;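 further: fluorescence read at 667 nm with signal to noise per printed feature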
[12] = ATP-based viability of Huh7 replicon cells – cell-based, CellTiter-Glo luminescence, basal, 48 h, cytotoxicity control for HCV replication inhibitor project, primary screen (AID 1143); settings: higher = more signal, called active from +8 up or from −8 down;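 further: Huh7 hepatoma cells carrying a hepatitis C replication reporter with no stimulus; test concentration not given here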
[13] = Pseudomonas biofilm growth suppression – PAO1 strain, BacTiter-Glo luminescence, LB-PBS, primary screen (AID 1144); settings: P. aeruginosa PAO1 biofilm, 12 h, higher = more signal
[14] = basal CRE-LacZ reporter activity in PC12 – cell-based, unstimulated, primary screen (AID 1145); settings: no forskolin, luminescence, 4.5 h, higher = more signal, called active from +8 up or from −8 down
[15] = forskolin-driven CRE-LacZ activity in PC12 – cell-based, CRE-LacZ reporter, forskolin-stimulated, primary screen (AID 1146); settings: luminescence, 4.5 h, higher = more signal, called active from +8 up or from −8 down;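 further: PC12 cells with 6xCRE LacZ reporter stimulated by forskolin 10 µM; beta-galactosidase reporter signal reflecting CREB driven transcription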
[16] = target: Streptavidin (Streptomyces avidinii) (UniProt P22629); assay: compounds binding control protein streptavidin – biophysical, small-molecule microarray, 635/667 nm fluorescence, artefact control for SMM compound annotation, primary screen (AID 1147); settings: higher = more signal;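 further: signal reflects streptavidin binding to arrayed compounds as a control protein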
Chain of Streptavidin (Streptomyces avidinii) (P22629 whole entry, looked up): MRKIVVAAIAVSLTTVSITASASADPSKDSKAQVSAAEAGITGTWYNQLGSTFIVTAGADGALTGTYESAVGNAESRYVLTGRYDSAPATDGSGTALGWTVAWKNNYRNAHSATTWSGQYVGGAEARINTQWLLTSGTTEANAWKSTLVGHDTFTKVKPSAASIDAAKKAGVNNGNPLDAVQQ

[17] = probe aInhba binding on compound microarray – biochemical, small-molecule microarray, 635/667 nm fluorescence, primary screen (AID 1148); settings: higher = more signal;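 further: score merges 667nm spot fluorescence with signal-to-noise for antibody binding to printed compounds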
[18] = target: Torsin-1A (Homo sapiens) (UniProt O14656); assay: TOR1A wild-type binding on microarray – cell lysate, small-molecule microarray, lysate, 635/667 nm, primary screen (AID 1149); settings: COS7 hTOR1A-WT lysate, 635 nm fluorescence, higher = more signal
Chain of Torsin-1A (Homo sapiens) (O14656 whole entry, looked up): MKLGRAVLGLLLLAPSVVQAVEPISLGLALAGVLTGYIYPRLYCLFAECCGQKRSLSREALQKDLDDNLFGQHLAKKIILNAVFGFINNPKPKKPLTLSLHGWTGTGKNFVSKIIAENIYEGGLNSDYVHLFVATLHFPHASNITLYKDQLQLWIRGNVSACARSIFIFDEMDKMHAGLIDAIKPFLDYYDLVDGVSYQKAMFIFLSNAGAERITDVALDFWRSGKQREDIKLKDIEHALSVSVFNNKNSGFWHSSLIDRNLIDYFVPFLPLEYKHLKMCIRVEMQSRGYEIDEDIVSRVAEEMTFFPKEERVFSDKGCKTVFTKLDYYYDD

[19] = target: Torsin-1A (Homo sapiens) (UniProt O14656); assay: torsin A mutant lysate binding on microarrays – cell lysate, small-molecule microarray, COS7 lysate, 635/667 nm fluorescence, primary screen (AID 1150); settings: COS7 hTOR1A mutant lysate, 635 nm fluorescence, higher = more signal;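 further: score pools 667 nm emission and signal to noise measuring lysate protein binding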
[20] = system: Sonic hedgehog protein (Shh); assay: Sonic hedgehog microarray binding compounds – biochemical, small-molecule microarray, 635/667 nm fluorescence, primary screen (AID 1151); settings: 635 nm fluorescence, higher = more signal;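 further: Shh protein binding to compounds spotted on small-molecule microarray slides; score combines spot fluorescence intensity with signal-to-noise across triplicate slides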

SMILES	composite z-score [1]	composite z-score [2]	composite z-score [3]	composite z-score [4]	composite z-score [5]	composite z-score [6]	z-score [7]	composite z-score [8]	composite z-score [9]	z-score [10]	composite z-score [11]	z-score [12]	z-score [13]	z-score [14]	z-score [15]	composite z-score [16]	composite z-score [17]	composite z-score [18]	composite z-score [19]	composite z-score [20]
O=C1C2C=CC(C(O)c3cccc(O)c3)N(Nc3ccc([N+](=O)[O-])cc3)C2C(=O)N1c1ccccc1 (stereo not given)	1.18	0.785	0.264	0.578	0.418	0.526	-1.15	0.292	0.0289	0.931 (inactive)	0.22	-0.933 (inactive)	-0.271 (inactive)	-0.257 (inactive)	-0.489 (inactive)	0.514	0.0649	0.331	0.132	-0.164
CCCCC(O)C1C=CC2C(=O)N(C)C(=O)C2N1N(c1ccccc1)c1ccccc1 (stereo not given)	1.92	1.15	0.912	0.824	0.613	-0.604	0.804	0.194	1.21	-0.004 (inactive)	0.29	-0.975 (inactive)	0.092 (inactive)	1.59 (inactive)	0.281 (inactive)	0.971	0.0075	0.14	0.464	0.471
CC(C)(C)OC(=O)COc1cccc(C(=O)CCN2CCOCC2)c1	-0.413	0.355	-0.272	0.226	-0.35	-0.284	0.583	-0.57	-0.0945	-2.13 (inactive)	-0.143	-1.13 (inactive)	2.34 (inactive)	0.416 (inactive)	12.2 (active)	-0.081	0.034	-1.01	-0.646	0.216
CCOC(=O)C[C@H]1[C@H](OC(=O)Cc2ccc3c(c2)OCO3)[C@@H](NC(=O)C2CCCCC2)c2cc(OCCCO)ccc2N1C(=O)c1ccccc1	0.0657	-0.0497	0.408	0.744	-0.2	0.0099	1.76	0.218	0.0468	-1.23 (inactive)	-0.0729	-0.0136 (inactive)	-1.38 (inactive)	2.82 (inactive)	-1.27 (inactive)	0.584	-0.0313	-0.0429	0.0914	0.0725
C=CCC(OC(C)=O)[C@@H]1[C@@H](N(Cc2ccc(-c3cccc(C(F)(F)F)c3)o2)C(=O)Cc2ccc(OC)cc2)c2cc(OCCCO)ccc2N1C(=O)c1ccc(-c2ccccc2)cc1 (stereo not given in full)	-0.0127	-0.501	-0.326	-0.771	0.569	0.119	0.0544	0.0533	-0.402	0.244 (inactive)	0.0179	-1.28 (inactive)	0.198 (inactive)	1.15 (inactive)	0.393 (inactive)	1.31	0.153	-0.368	-0.38	0.439
COC(=O)C1=CC(CCCO)=CC(c2cccs2)N(Cc2cccc(OC(F)(F)F)c2)C=C1C(=O)OC (stereo not given)	1.51	1.23	2.18	0.972	1.23	-0.141	1.87	0.233	1.13	-1.41 (inactive)	0.237	-3.26 (inactive)	0.759 (inactive)	-0.815 (inactive)	0.0187 (inactive)	1.93	-0.0619	1	1.56	-0.403
CCOC(=O)C[C@H]1[C@H](OC(=O)Cc2ccc3c(c2)OCO3)[C@@H](NC(=O)c2ccc3ccccc3n2)c2cc(OCCCO)ccc2N1C(=O)c1ccccc1	-0.0867	0.381	-0.0076	0.364	0.803	0.902	2.23	0.755	0.326	-0.992 (inactive)	0.151	-0.301 (inactive)	-0.283 (inactive)	7.23 (inactive)	0.613 (inactive)	0.386	0.0074	0.526	0.302	0.826
CCN(CC)c1ccc(N2CC=CC34O[C@@H]5/C=C\CCCOC(=O)C5[C@H]3C(=O)N(C(C)CO)[C@@H]4C2=O)cc1 (stereo not given in full)	-0.556	-0.107	-0.294	-0.158	0.077	0.305	1.18	-0.0464	-0.0344	-1.38 (inactive)	-0.367	0.307 (inactive)	-1.6 (inactive)	1.01 (inactive)	-0.695 (inactive)	-0.245	-0.0986	-0.428	-0.539	1.19
O=C(O)[C@@H]1C[C@@H]2C(=O)N3CCC[C@H]3C(=O)N2[C@@H]1c1ccc(O)cc1	2.3	0.258	0.251	-0.0516	1.42	1.07	-0.269	0.824	0.0465	-0.985 (inactive)	0.357	-2.79 (inactive)	0.235 (inactive)	0.0205 (inactive)	-1.18 (inactive)	0.262	0.0586	0.746	0.643	1.61
